From PubChem BioAssay
Inconclusive results are not listed. Calls of active or inactive are those of the source.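 Rule for the calls, unless noted: active = normalized viability below 100% at a tested concentration; inactive = the rest.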

Columns and labels:
[1] = growth inhibition of DIPG glioma cells, dose response, cell-based, SU-DIPG-XIII, MIPE4.0, CellTiter-Glo, qHTS (AID 1347061; cut-off not given, nearly all actives have AC50 up to about 37 µM;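 note: cells exposed to compound for 48 hours before readout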); settings: SU-DIPG-XIII viability, CellTiter-Glo ATP luminescence
[2] = growth inhibition of DIPG glioma cells, dose response, cell-based, JHH-DIPG-1, MIPE4.0, CellTiter-Glo, qHTS (AID 1347062; cut-off not given, nearly all actives have AC50 up to about 27 µM;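 for AC50: cells exposed to compound for two days before readout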); settings: JHH-DIPG-1 viability, CellTiter-Glo ATP luminescence
[3] = growth inhibition of DIPG glioma cells, dose response, cell-based, SU-DIPG-IV, MIPE4.0, CellTiter-Glo, qHTS (AID 1347063; cut-off not given, nearly all actives have AC50 up to about 30 µM;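 note: compound exposure lasted 48 hours before the viability readout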); settings: SU-DIPG-IV viability, CellTiter-Glo ATP luminescence
[4] = growth inhibition of DIPG glioma cells, dose response, cell-based, SU-DIPG-XIII, MIPE5.0, CellTiter-Glo, qHTS (AID 1347064; cut-off not given, nearly all actives have AC50 up to about 23 µM;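 for AC50: cells exposed to compound for 48 hours before the viability read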); settings: SU-DIPG-XIII viability, CellTiter-Glo ATP luminescence
[5] = viability loss in pontine glioma line – cell-based, SU-DIPG-XXV, MIPE5.0, CellTiter-Glo, qHTS, dose response (AID 1347065; cut-off not given, nearly all actives have AC50 up to about 26 µM;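 note: cells exposed to compound for 48 hours before ATP readout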); settings: CellTiter-Glo ATP luminescence
[6] = SU-DIPG-VI glioma cell viability, MIPE4.0 library, CellTiter-Glo luminescence, qHTS (AID 1347066; cut-off not given, nearly all actives have AC50 up to about 30 µM;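 note: cells exposed to compound for 48 hours before readout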); settings: CellTiter-Glo ATP luminescence
[7] = JHH-DIPG-1 glioma cell viability, MIPE5.0 library, CellTiter-Glo luminescence, qHTS (AID 1347067; cut-off not given, nearly all actives have AC50 up to about 26 µM;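 note: cells exposed to compound for 48 hours before readout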); settings: JHH-DIPG-1 glioma viability, CellTiter-Glo ATP luminescence
[8] = SU-DIPG-XXV glioma cell viability, MIPE5.0 library, qHTS (AID 1347068; cut-off not given, nearly all actives have IC50 up to about 30 µM;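 for IC50: cells exposed to compound for 48 hours before viability readout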)
[9] = ovarian cancer cell viability with rucaparib, profiling panel, oncology-focused library, rucaparib conditional (AID 1508598); settings: patient-derived ovarian cancer cells, CellTiter-Glo viability, 144 h, stronger effect = lower value
[10] = sensitizers of A549 cells to miR-34 induction, primary screen, imaging, A549 dox-inducible miR-34, nuclei and caspase counts (AID 1347080;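 active = compounds whose cell count with miR-34 switched on is under 0.7 times the count with it off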); settings: A549 miR-34 inducible, Hoechst nuclei count, 48 h
[11] = survival rescue of mitochondrial mutant cells in low glucose, primary screen, MELAS cybrids, Rieske KO mouse fibroblasts, CellTiter-Glo (AID 1508586;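 active = mean z-score across replicates of 1.96 or higher in either the MELAS or the Rieske mutant cell line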;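 note: z relative to plate mean and SD of compound and empty wells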)
[12] = modifiers of HSF1 nuclear foci, imaging, Selleck Cancer Library (AID 1347162; in the data active = plate-normalised HSF1 focus index below about 0.46); settings: human cells, at 10 µM; SSMD: measured here: HSF1 foci SSMD mean; cell count: measured here: cell number; plate-normalised HSF1 focus index: stronger effect = lower value
[13] = at 0.000305 µM, OCI-C5x cells, with rucaparib 10 µM, 100% = cells with rucaparib alone
[14] = at 0.000305 µM, OCI-C5x cells, without rucaparib
[15] = at 0.000305 µM, OCI-P5x cells, with rucaparib 20 µM, 100% = cells with rucaparib alone
[16] = at 0.000305 µM, OCI-P5x cells, without rucaparib
[17] = at 0.00122 µM, OCI-C5x cells, with rucaparib 10 µM, 100% = cells with rucaparib alone
[18] = at 0.00122 µM, OCI-C5x cells, without rucaparib
[19] = at 0.00122 µM, OCI-P5x cells, with rucaparib 20 µM, 100% = cells with rucaparib alone
[20] = at 0.00122 µM, OCI-P5x cells, without rucaparib
[21] = at 0.00488 µM, OCI-C5x cells, with rucaparib 10 µM, 100% = cells with rucaparib alone
[22] = at 0.00488 µM, OCI-C5x cells, without rucaparib
[23] = at 0.00488 µM, OCI-P5x cells, with rucaparib 20 µM, 100% = cells with rucaparib alone
[24] = at 0.00488 µM, OCI-P5x cells, without rucaparib
[25] = at 0.0195 µM, OCI-C5x cells, with rucaparib 10 µM, 100% = cells with rucaparib alone
[26] = at 0.0195 µM, OCI-C5x cells, without rucaparib
[27] = at 0.0195 µM, OCI-P5x cells, with rucaparib 20 µM, 100% = cells with rucaparib alone
[28] = at 0.0195 µM, OCI-P5x cells, without rucaparib
[29] = at 0.0781 µM, OCI-C5x cells, with rucaparib 10 µM, 100% = cells with rucaparib alone
[30] = at 0.0781 µM, OCI-C5x cells, without rucaparib
[31] = at 0.0781 µM, OCI-P5x cells, with rucaparib 20 µM, 100% = cells with rucaparib alone
[32] = at 0.0781 µM, OCI-P5x cells, without rucaparib
[33] = at 0.313 µM, OCI-C5x cells, with rucaparib 10 µM, 100% = cells with rucaparib alone
[34] = at 0.313 µM, OCI-C5x cells, without rucaparib
[35] = at 0.313 µM, OCI-P5x cells, with rucaparib 20 µM, 100% = cells with rucaparib alone
[36] = at 0.313 µM, OCI-P5x cells, without rucaparib
[37] = at 1.25 µM, OCI-C5x cells, with rucaparib 10 µM, 100% = cells with rucaparib alone
[38] = at 1.25 µM, OCI-C5x cells, without rucaparib
[39] = at 1.25 µM, OCI-P5x cells, with rucaparib 20 µM, 100% = cells with rucaparib alone
[40] = at 1.25 µM, OCI-P5x cells, without rucaparib
[41] = at 5 µM, OCI-C5x cells, with rucaparib 10 µM, 100% = cells with rucaparib alone
[42] = at 5 µM, OCI-C5x cells, without rucaparib
[43] = at 5 µM, OCI-P5x cells, with rucaparib 20 µM, 100% = cells with rucaparib alone
[44] = at 5 µM, OCI-P5x cells, without rucaparib
[45] = stronger effect = lower value, cell number ratio, induced over uninduced
[46] = measured here: relative caspase fold change +Dox/-Dox
[47] = measured here: total cells with miR-34 induction, stronger effect = lower value
[48] = measured here: total cells without miR-34 induction
[49] = MELAS cybrid survival, CellTiter-Glo 48 h, stronger effect = higher value
[50] = Rieske KO mouse fibroblast survival, CellTiter-Glo 72 h

Cc1cc(Nc2nc(N[C@@H](C)c3ncc(F)cn3)ncc2Cl)n[nH]1
active: AC50 [1] 16.6 µM | AC50 [2] 9.35 µM | AC50 [3] 13.2 µM | AC50 [4] 1.48 µM | AC50 [5] 0.661 µM | AC50 [6] 9.35 µM | AC50 [7] 0.934 µM | IC50 [8] 1.48 µM | viability [9, 13] 99.3% | viability [9, 15] 91% | viability [9, 16] 91.4% | viability [9, 19] 92.4% | viability [9, 20] 97.8% | viability [9, 24] 99.3% | viability [9, 28] 99.8% | viability [9, 31] 96.5% | viability [9, 33] 97.7% | viability [9, 35] 85.8% | viability [9, 36] 99.9% | viability [9, 37] 78.7% | viability [9, 39] 80.1% | viability [9, 40] 86.6% | viability [9, 41] 46.6% | viability [9, 42] 55.9% | viability [9, 43] 30.7% | viability [9, 44] 24.9%
inactive: viability [9, 14] 105% | viability [9, 17] 112% | viability [9, 18] 112% | viability [9, 21] 106% | viability [9, 22] 115% | viability [9, 23] 102% | viability [9, 25] 112% | viability [9, 26] 102% | viability [9, 27] 101% | viability [9, 29] 102% | viability [9, 30] 104% | viability [9, 32] 101% | viability [9, 34] 102% | viability [9, 38] 101%

CO[C@H]1/C=C/O[C@@]2(C)Oc3c(C)c(O)c4c(O)c(c5c(c4c3C2=O)=NC2(CCN(CC(C)C)CC2)N=5)NC(=O)/C(C)=C/C=C/[C@H](C)[C@H](O)[C@@H](C)[C@@H](O)[C@@H](C)[C@H](OC(C)=O)[C@@H]1C
inactive: outcome [1] | outcome [2] | outcome [3] | outcome [4]

O=C1c2c(O)cc(O)cc2O[C@H](c2cc(O)c(O)c(O)c2)[C@H]1O
inactive: outcome [1] | outcome [2] | outcome [3]

CCOC(=O)N1CCN(/[N+]([O-])=N/Oc2ccc([N+](=O)[O-])cc2C#N)CC1
inactive: outcome [1]
active: AC50 [2] 1.32 µM

C[C@@H]1C(=O)O[C@H]2CC34[C@H]5C[C@@H](C(C)(C)C)C36[C@@H](OC(=O)[C@@H]6O)O[C@@]4(C(=O)O5)[C@]21O (stereo partly drawn)
inactive: outcome [1] | outcome [2] | outcome [3] | outcome [4] | outcome [5] | outcome [6] | outcome [7]

C[C@@H]1CCO[C@H]2Cn3cc(C(=O)NCc4ccc(F)cc4F)c(=O)c(O)c3C(=O)N12
inactive: outcome [1] | outcome [2]

CCN(CC)CCn1c(=O)c(Cc2ccc(OC)cc2)nc2ccccc21
9170: cell count [10, 48]
inactive: outcome [1] | outcome [2] | outcome [3] | outcome [4] | outcome [5] | outcome [6] | outcome [7] | outcome [8] | fold change [10, 45] 0.991
1.5: fold change [10, 46]
9100: cell count [10, 47]

CCN(c1cc(-c2ccc(CN3CCOCC3)cc2)cc(C(=O)NCc2c(C)cc(C)[nH]c2=O)c1C)C1CCOCC1
7910: cell count [10, 47]
inactive: outcome [8] | fold change [10, 45] 0.946 | z-score [11, 49] -0.348
-0.95: z-score [11, 50]
8360: cell count [10, 48]
0.487: fold change [10, 46]

Cc1cc2c(F)c(Oc3ncnn4cc(OC[C@@H](C)O)c(C)c34)ccc2[nH]1
inactive: viability [9, 13] 117% | viability [9, 14] 131% | viability [9, 15] 112% | viability [9, 16] 105% | viability [9, 17] 131% | viability [9, 18] 128% | viability [9, 19] 112% | viability [9, 20] 109% | viability [9, 21] 125% | viability [9, 22] 126% | viability [9, 23] 108% | viability [9, 25] 111% | viability [9, 26] 124% | viability [9, 27] 110% | viability [9, 28] 102% | viability [9, 29] 123% | viability [9, 30] 141% | viability [9, 32] 108% | viability [9, 33] 122% | viability [9, 34] 129% | viability [9, 35] 113% | viability [9, 36] 106% | viability [9, 37] 117% | viability [9, 38] 135% | viability [9, 39] 109% | viability [9, 40] 102% | viability [9, 41] 122% | viability [9, 42] 139% | viability [9, 43] 109%
active: IC50 [8] 14.8 µM | viability [9, 24] 99.9% | viability [9, 31] 99% | viability [9, 44] 97.4%

CN1C(=O)C[C@H](C(=O)N[C@@H](Cc2cnc[nH]2)C(=O)N2CCC[C@H]2C(N)=O)NC1=O
inactive: outcome [1]

C[C@@]12C(=O)OC(=O)[C@@]1(C)C1CCC2O1
active: AC50 [1] 1.66 µM | AC50 [2] 2.64 µM | AC50 [3] 1.48 µM

COc1ccc(Cc2ccc(NC(N)=O)cc2)cc1-c1cccc(Cl)c1
inactive: outcome [1] | outcome [2] | outcome [3] | outcome [4] | outcome [5] | outcome [6] | outcome [7]

O=C(NCc1ccncc1)C12C[C@H]3C[C@@H](C1)CC(c1ccc(Cl)cc1)(C3)C2
active: AC50 [1] 14.8 µM

O=[N+]([O-])c1ccc(Nc2ccccc2-c2ccccc2)c2nonc12
inactive: outcome [1] | outcome [2] | outcome [3]
active: AC50 [4] 23.5 µM | AC50 [5] 18.6 µM | AC50 [6] 20.9 µM | AC50 [7] 23.5 µM

CC(C)n1nc(-c2ccc3oc(N)nc3c2)c2c(N)ncnc21
inactive: fold change [10, 45] 0.877 | plate-normalised HSF1 focus index [12] 1.03 | viability [9, 13] 109% | viability [9, 14] 109% | viability [9, 17] 113% | viability [9, 18] 121% | viability [9, 21] 100% | viability [9, 22] 123%
active: AC50 [1] 9.35 µM | AC50 [2] 8.33 µM | AC50 [3] 3.72 µM | AC50 [4] 1.18 µM | AC50 [5] 0.0661 µM | AC50 [6] 18.7 µM | AC50 [7] 1.18 µM | IC50 [8] 4.17 µM | z-score [11, 49] 2.73 | viability [9, 15] 96.2% | viability [9, 16] 92.8% | viability [9, 19] 92.7% | viability [9, 20] 90.7% | viability [9, 23] 80.8% | viability [9, 24] 79.2% | viability [9, 25] 87.5% | viability [9, 26] 88.1% | viability [9, 27] 56.8% | viability [9, 28] 52.8% | viability [9, 29] 70.4% | viability [9, 30] 62.2% | viability [9, 31] 43.5% | viability [9, 32] 37.2% | viability [9, 33] 61.9% | viability [9, 34] 55.6% | viability [9, 35] 36.9% | viability [9, 36] 26.5% | viability [9, 37] 51.8% | viability [9, 38] 47.4% | viability [9, 39] 29% | viability [9, 40] 22.9% | viability [9, 41] 39% | viability [9, 42] 31.9% | viability [9, 43] 19.5% | viability [9, 44] 15.8%
0.57: SSMD [12]
2980: cell count [10, 47]
6620: cell count [12]
0.45: fold change [10, 46]
3400: cell count [10, 48]
-2.58: z-score [11, 50]
